Measured values taken from PubChem BioAssay (Tox21).
Records with an inconclusive call do not appear. Activity calls are given as the source filed them. Calls follow the shape of the full dose curve.

Tests used:
[1] = biological target: Acetylcholinesterase (Homo sapiens) (UniProt P22303); assay: Acetylcholinesterase (AChE) small molecule antagonists: colormetric cell-based qHTS assay (AID 1347395); conditions: SH-SY5Y cells AChE activity, colorimetric (Ellman); series mostly up to 115 µM; also: nearly all actives have a fitted effect of over 30% in size
Chain of Acetylcholinesterase (Homo sapiens) (P22303 whole entry, looked up): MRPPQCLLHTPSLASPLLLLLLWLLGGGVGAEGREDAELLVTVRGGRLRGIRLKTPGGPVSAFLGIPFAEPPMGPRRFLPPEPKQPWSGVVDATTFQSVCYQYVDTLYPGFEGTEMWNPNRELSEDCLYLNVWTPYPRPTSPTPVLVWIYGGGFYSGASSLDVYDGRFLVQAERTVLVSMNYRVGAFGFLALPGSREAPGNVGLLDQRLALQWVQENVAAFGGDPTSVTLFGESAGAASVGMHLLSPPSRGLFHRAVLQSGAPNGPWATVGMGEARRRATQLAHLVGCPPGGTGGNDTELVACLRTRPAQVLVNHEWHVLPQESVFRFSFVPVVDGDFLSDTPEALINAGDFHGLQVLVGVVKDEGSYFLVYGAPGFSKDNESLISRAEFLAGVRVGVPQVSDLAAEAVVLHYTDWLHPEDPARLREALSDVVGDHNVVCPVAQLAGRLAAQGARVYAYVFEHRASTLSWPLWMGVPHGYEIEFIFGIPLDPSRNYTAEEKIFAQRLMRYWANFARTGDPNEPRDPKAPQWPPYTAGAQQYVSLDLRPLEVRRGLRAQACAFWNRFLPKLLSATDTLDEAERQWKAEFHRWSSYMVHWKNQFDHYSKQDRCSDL
Procedure, shortened: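 After overnight attachment at 37 C, SH-SY5Y cells get 30 min compound exposure; detection cocktail (acetylthiocholine, DTNB) then incubates 90 min at 37 C, and absorbance reflects AChE-generated thiocholine.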

[2] = biological target: Acetylcholinesterase (Homo sapiens) (UniProt P22303); assay: Acetylcholinesterase (AChE) small molecule antagonists: enzyme-based qHTS assay (AID 1347397); conditions: Potency: AChE enzyme activity inhibition; outcome: AChE enzyme activity inhibition; series mostly up to 115 µM; also: nearly all actives have a fitted effect of over 55% in size
Procedure, shortened: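 Recombinant human AChE (50 mU/mL) preincubated with compound 30 min at room temperature; acetylthiocholine plus DTNB then added, and thiocholine formation read colorimetrically after 10 min at room temperature. DMSO served as vehicle control.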

[3] = biological target: Acetylcholinesterase (Homo sapiens) (UniProt P22303); assay: Acetylcholinesterase (AChE) small molecule antagonists: fluorescence cell-based qHTS assay (AID 1347398); conditions: SH-SY5Y cells; Potency: AChE activity; outcome: AChE activity; series mostly up to 115 µM; also: nearly all actives have a fitted effect of over 50% in size
Procedure, shortened: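 SH-SY5Y cells (2000/well), attached overnight, incubated with compound 30 min at 37 C. Acetylthiocholine plus Thiolite Green then added for 40 min at room temperature. Thiocholine fluorescence (Ex/Em 490/520 nm) reports cellular AChE activity.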

[4] = biological target: Acetylcholinesterase (Homo sapiens) (UniProt P22303); assay: Acetylcholinesterase (AChE) small molecule antagonists: enzyme-based qHTS assay with human liver microsomes (AID 1347399); conditions: Potency: qHTS inhibition; outcome: qHTS inhibition; series mostly up to 115 µM; also: nearly all actives have a fitted effect of over 60% in size
Procedure, shortened: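 Recombinant human AChE (50 mU/mL in the enzyme mix) and human liver microsomes (0.25 mg/mL final) were preincubated with compound and NADPH (0.25 mg/mL final) for 30 min at 37 C. Acetylthiocholine/DTNB was then added; thiocholine was read colorimetrically after 10 min at room temperature.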
% is scaled to controls: 0 for no effect and ±100 for the full control effect.

N=C(N=C(N)N)N1CCOCC1
inactive: Potency [1] | Potency [2] | Potency [3] | Potency [4]

CCN1CCN(c2cc3c(cc2F)c(=O)c(C(=O)O)cn3C2CC2)CC1
inactive: Potency [1] | Potency [2] | Potency [3] | Potency [4]

CC1CN(c2cc3c(cc2F)c(=O)c(C(=O)O)cn3-c2ccc(F)cc2F)CCN1 (centres undefined)
inactive: activity, negative = inhibition [1] 1.81% [at 10.5 µM] | activity change, negative = inhibition [2] 0.0761% [at 10.5 µM] | activity change, negative = inhibition [3] 3.28% [at 10.5 µM] | activity change, negative = inhibition [4] 5% [at 10.5 µM]

O=C(O)CCN(C1(C(=O)NO)CCCC1)S(=O)(=O)c1ccc(Oc2ccc(F)cc2)cc1
inactive: Potency [1] | Potency [2] | Potency [3] | Potency [4]

CCN(CC)CCNC(=O)COc1ccc(Cl)cc1
inactive: Potency [1] | Potency [2] | Potency [3] | Potency [4]

CC1CCc2nccnc21 (centres undefined)
inactive: Potency [1] | Potency [2] | Potency [3] | Potency [4]

COP(=O)(O)OP(=O)(O)OC
inactive: Potency [1] | Potency [2] | Potency [3] | Potency [4]

Nc1ccc(Cl)c([N+](=O)[O-])c1
inactive: Potency [1] | Potency [2] | Potency [3] | Potency [4]

O=C1CCC(=O)N1Cl
inactive: Potency [1] | Potency [2] | Potency [3] | Potency [4]

CCCCN1C=CN(C)C1
inactive: activity, negative = inhibition [1] 0.291% [at 23.6 µM] | activity change, negative = inhibition [2] 1.48% [at 23.6 µM] | activity change, negative = inhibition [3] -2.29% [at 23.8 µM] | activity change, negative = inhibition [4] 0.0718% [at 23.6 µM]

CCC[C@@H]1C[C@@H](C(=O)N[C@@H]([C@H]2O[C@H](SC)[C@H](O)[C@@H](O)[C@H]2O)[C@@H](C)O)N(C)C1
inactive: Potency [1] | Potency [2] | Potency [3] | Potency [4]
